High-throughput results deposited in PubChem by National Center for Advancing Translational Sciences (NCATS).
An excerpt weighted towards active compounds, which were near 0.63% of everything screened.
TSHR antag: human thyrotropin receptor antagonism; P16473; TSHR-expressing cells, TSH-stimulated cAMP HTRF, 2 h; active compounds read low; activity change, negative = inhibition, % at 11.5 µM; hit rate 0.2% among 330,000; AID 504810;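 active = activity change below a set negative limit, meaning inhibition stronger than a set level, cut at about -70% in these data; inconclusive = activity change between two set negative limits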
Target sequence (P16473 whole entry, looked up): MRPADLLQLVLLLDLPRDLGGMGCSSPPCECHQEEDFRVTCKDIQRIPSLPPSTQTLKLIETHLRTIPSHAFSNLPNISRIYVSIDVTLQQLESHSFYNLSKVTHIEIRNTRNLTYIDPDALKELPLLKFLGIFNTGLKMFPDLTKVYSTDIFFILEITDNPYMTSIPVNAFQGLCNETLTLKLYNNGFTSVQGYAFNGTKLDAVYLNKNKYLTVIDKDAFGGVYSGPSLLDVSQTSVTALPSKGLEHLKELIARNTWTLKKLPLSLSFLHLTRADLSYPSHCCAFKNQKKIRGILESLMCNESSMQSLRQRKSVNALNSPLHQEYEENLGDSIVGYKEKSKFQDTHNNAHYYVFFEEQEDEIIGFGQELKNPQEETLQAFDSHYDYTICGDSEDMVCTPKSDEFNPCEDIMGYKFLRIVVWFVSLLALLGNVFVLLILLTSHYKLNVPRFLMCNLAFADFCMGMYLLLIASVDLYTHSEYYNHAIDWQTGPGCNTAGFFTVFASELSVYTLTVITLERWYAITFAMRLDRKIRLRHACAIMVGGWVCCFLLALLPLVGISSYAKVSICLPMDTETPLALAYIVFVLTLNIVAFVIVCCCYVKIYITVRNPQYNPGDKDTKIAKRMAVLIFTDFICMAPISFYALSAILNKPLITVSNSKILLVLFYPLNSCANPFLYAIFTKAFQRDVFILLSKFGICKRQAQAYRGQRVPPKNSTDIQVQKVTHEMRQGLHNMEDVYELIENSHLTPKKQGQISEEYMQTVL
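TSHR-expressing cells, 200/well, pre-treated with compound, then stimulated with EC80 TSH (4nM final) for 2 hours at 37 deg C. cAMP measured by competitive HTRF: anti-cAMP cryptate antibody in lysis buffer plus cAMP-d2, read after 30 minutes at room temperature.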
gsp agonist: gsp mutant agonism | gsp mutant cells, cAMP HTRF, 30 min | Potency, µM (doses to about 76.9 µM), usual class: activators | hit rate 0.13% among 340,000 | AID 624287; active = well fitted activation curve with a large enough effect; inconclusive = small, poorly fitted or top-dose-only effect, or another doubt; inactive = no such curve, though single readings can be large or run the other way; cell line not stated here;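 note: phosphodiesterase inhibitor Ro 20-1724 added with compounds to block cAMP breakdown; nearly all actives have a fitted effect of over 60% in size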
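Cells in DMEM/10% FBS with G418 were pretreated with compounds in DMSO plus […] (300 uM stock) for 30 min at 37C. cAMP was measured by HTRF (cAMP-d2 plus anti-cAMP antibody-K) after 30 min at room temperature.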
gsp antag: antagonizes gsp, the McCune-Albright syndrome mutation; gsp-mutant cells, cAMP HTRF, 30 min; Potency, µM (highest dose often 76.9 µM), most hits filed as inhibitors; hit rate 0.4% among 340,000; AID 624288; calls by dose curve; cell line not stated here;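 note: intracellular cAMP measured with PDE inhibitor Ro 20-1724 present during compound exposure; nearly all actives have a fitted effect of over 65% in size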
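HTRF cAMP read-out (cAMP-d2 plus anti-cAMP antibody-K in lysis buffer, 30 min RT). Before lysis, cells are exposed to compounds with […] for 30 min at 37C in DPBS containing Ca/Mg, BSA and Tween 20.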
S-ASM inh: human S-ASM enzyme inhibition; P17405; placental ASM, HMU-PC fluorogenic substrate, 60 min; Potency, µM (doses to about 57.5 µM), usual class: inhibitors; hit rate 0.006% among 340,000; AID 504937; active = well fitted inhibition curve with a large enough effect; inconclusive = small, poorly fitted or top-dose-only effect; inactive = no such curve, though single readings can be large or run the other way
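qHTS format. ASM enzyme prepared from human placenta hydrolyses the fluorogenic substrate HMU-PC0 (9 uM final) over 60 min at 37 °C after a 10 min compound preincubation.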
Large screens that a line does not name were inactive.

CCS(=O)(=O)c1ncc(Cl)c(C(=O)Nc2ccccc2OC)n1	none
CCOC(=O)C1=C(CC)Nc2ccccc2N=C1NC(=O)c1cc(C)on1	none
O=C(NNC(=O)c1ccc(NC(=O)c2ccccc2)cc1)c1ccc(F)cc1	none
CC(=O)O[C@H]1[C@@H](O)[C@H](O)[C@H](Oc2c(O)c(C)c3c4c2[C@@H](C)CC[C@@H]4[C@@H](C)C[C@H]3C=C(C)C)O[C@H]1C	none (no result: gsp agonist)
CCOC(=O)N1CCN(C(=O)CSCC(=O)Nc2nc(-c3ccc4c(c3)OCO4)cs2)CC1	gsp antag 35µM
CC(C)(C)c1nnc(N/N=C/c2cc(Br)ccc2O)n(N)c1=O	gsp antag 28.2µM
COc1cc(NS(=O)(=O)c2ccc(NC(=O)c3cccs3)cc2)nc(OC)n1	gsp antag 22µM
CCCCCn1c(=O)[nH]c2cc(C(=O)NCCc3ccc(OC)c(OC)c3)ccc2c1=O	none
Cc1c(OCC(=O)NCC(O)c2ccccc2)ccc2c(-c3ccccc3)cc(=O)oc12 (stereo unspecified)	gsp antag 28.2µM (no result: gsp agonist)
c1coc(CN(Cc2cccs2)Cc2nnnn2C2CCCCC2)c1	none
CCOc1cc(N2CCOCC2)c(OCC)cc1NC(=O)c1cc(S(=O)(=O)N2CCOCC2)ccc1C	TSHR antag -82
Cc1cccc(N2CCN(C(=O)c3nn(C)c4c3CS(=O)(=O)c3ccccc3-4)CC2C)c1 (stereo unspecified)	gsp antag 35µM
Cn1cnc(S(=O)(=O)NCc2ccc(Br)cc2)c1	none
CN1C(=O)/C(=C/c2ccccc2F)Sc2ccc(C(=O)NCC3CCCO3)cc21 (stereo unspecified)	gsp agonist inconclusive, gsp antag 32µM
Nc1ccc2c3c(cccc13)C(=O)N(c1ccccc1)C2=O	none
COc1cccc(-c2ccc3ncnc(NCc4cccc(F)c4)c3c2)c1	none (no result: gsp agonist, gsp antag, S-ASM inh)
O=S1(=O)CCN2C(Cc3ccc(SC(F)F)cc3)=CSC2=N1	gsp agonist inconclusive, gsp antag 31.6µM
Cc1nc2ccc(S(=O)(=O)Nc3cccc(-c4nc5cccnc5s4)c3C)cc2s1	gsp antag 35µM
O=C(Nc1ccccc1C(=O)N1CCN(c2cccc(Cl)c2)CC1)C1=CSCCO1	TSHR antag -132
NC(=O)c1ccccc1N/C=C1\CCCCC1=O	gsp antag 50µM
CC(=O)Nc1ccc2c3c(cccc13)C(=O)N(c1ccccc1)C2=O	gsp agonist 35µM
Cn1c(SCc2cccc([N+](=O)[O-])c2)nc2c(c1=O)SCC2	gsp antag 35µM
NC(=O)C1CCN(c2nc(-c3ccccc3[N+](=O)[O-])cs2)CC1	none (no result: gsp agonist, gsp antag, S-ASM inh)
O=C(CCNS(=O)(=O)c1ccccc1)OCC(=O)c1ccc[nH]1	none (no result: TSHR antag)
Cc1cccc(N2CCN(C(=O)C3CCN(S(=O)(=O)c4cccc5cccnc45)CC3)CC2C)c1 (stereo unspecified)	none
CCn1c(=S)[nH]c2c(c1=O)C(C)(C)Cc1ccccc1-2	gsp agonist 2.8µM
O=C1COc2ccc(S(=O)(=O)Nc3ccc(F)cc3)cc2N1	gsp agonist 2.2µM
O=[N+]([O-])c1ccc(N=Nc2ccc(O)c3ccccc23)cc1	gsp antag 25µM (no result: TSHR antag)
COc1ccc(S(=O)(=O)NCCCN2CCCC2=O)cc1OC	none
CC1CCN(S(=O)(=O)c2ccc(NC(=O)c3ccncc3)cc2)CC1	none (no result: S-ASM inh)
O=C(NCCCCCCNC(=O)c1ccccc1O)c1ccccc1O	gsp antag 45µM
Clc1cccc(CN2CCCCCC2)c1Cl	none
OCc1cn(Cc2ccc(O)c3ncccc23)cn1	none (no result: gsp agonist, gsp antag, S-ASM inh)
CC(=O)c1ccc(Nc2nc(=O)c3cccnc3s2)cc1	gsp agonist 10µM (no result: TSHR antag)
O=C(O)c1ccc2nc(-c3ccco3)c(-c3ccco3)nc2c1	gsp agonist 3.5µM
CCN1CCN(C(=O)C2CCCN(S(=O)(=O)c3cccc4nsnc34)C2)CC1 (stereo unspecified)	none
CCOc1ccc(-c2nnc(Nc3ccc(OC)c(C(=O)N4CCCCC4)c3)c3ccccc23)cc1	gsp antag 35µM, S-ASM inh inconclusive
COc1ccc(CCNC2=C(Cl)C(=O)N(CCc3ccc(OC)c(OC)c3)C2=O)cc1OC	TSHR antag -74, gsp antag inconclusive
O=[N+]([O-])c1cc(Br)c(O)c(C=Nc2ccc(N3CCOCC3)cc2)c1	TSHR antag -86
COc1cccc(NC(=O)C(Cc2ccccc2)n2cccc2)c1 (stereo unspecified)	none
Cc1cccc(N2CCN(C(=O)C3CCN(c4nnc(-n5cccc5)s4)CC3)CC2C)c1 (stereo unspecified)	gsp antag 28µM
CCOc1ccccc1C(=O)Nc1ccc(NC(=O)c2ccccc2)cc1	none
CCCc1c(C(=O)Nc2cc(C)on2)cnn1-c1ccccc1	none
CC(=O)NNC(=O)c1sc(=S)n2c1[nH]c(=O)c1sccc12	none
COc1ccc(OCC(=O)N2CCN(c3nnc(-c4ccccc4)c4ccccc34)CC2)cc1	gsp antag 39.8µM
O=C(NC(=S)NC(CO)c1ccccc1)c1ccc(F)cc1 (stereo unspecified)	none
Cc1cc(OCC(=O)Nc2c(C(C)C)cccc2C(C)C)no1	none (no result: TSHR antag, gsp antag, S-ASM inh)
O=C(N/C(=C/c1cccc([N+](=O)[O-])c1)C(=O)N1CCOCC1)c1ccccc1Br	none
CC(=O)c1ccc(NC(=O)c2sc3nc(N4CCOCC4)c4c(c3c2N)CCCC4)cc1	gsp agonist inconclusive
CCCOC(=O)CSC1=C(C#N)C(c2ccccc2OCC)C(C#N)C(=O)N1 (stereo unspecified)	none
CC1CN(C(=O)c2ccc(NS(=O)(=O)c3cccc(Cl)c3)cc2)CC(C)O1 (stereo unspecified)	none
O=C1NC(=S)SC1=C1CCCCCC1	TSHR antag -81, gsp agonist inconclusive
CC1CCN(S(=O)(=O)c2ccc(Cl)cc2)CC1	gsp antag 50µM
CC(C)C[C@H](NC(=O)c1nc[nH]c1C(=O)NCc1ccccc1)C(=O)OCc1ccccc1	none (no result: gsp agonist)
Cc1csc(NC(=O)c2cc3ccccc3o2)n1	none
O=S(=O)(Nc1cccc(-c2ccc(N3CCCCCC3)nn2)c1)c1cccc(F)c1	gsp antag inconclusive
O=C(O)c1ccc2c(c1)C(=O)N([C@H](Cc1ccc3ccccc3c1)C(=O)O)C2=O	none (no result: gsp agonist, gsp antag, S-ASM inh)
O=C(OCCc1cc2ccccc2c(=O)o1)c1ccccc1C(F)(F)F	TSHR antag -71
CC(C)(C)c1cccc(Cn2nnc3ccccc32)c1O	TSHR antag -77 (no result: gsp agonist)
O=C(Cc1ccc(Cl)cc1)Nc1ccccc1N1CCN(C(=O)c2ccccc2)CC1	gsp antag 28µM
Cc1cccc(N2CCN(C(=O)C3CCN(S(=O)(=O)c4cccc5nsnc45)CC3)CC2C)c1 (stereo unspecified)	gsp antag 35µM
COC1=C(N)C(=O)c2nc(-c3nc(C(=O)O)c(C)c(-c4ccc(OC)c(OC)c4O)c3N)ccc2C1=O	TSHR antag -72, gsp antag inconclusive (no result: gsp agonist)
Cc1ccc(NS(=O)(=O)c2ccc3c(c2)NC(=O)CO3)c(C)c1	none
CCn1c(=S)sc2c(=O)n(CC(=O)Nc3cc(OC)ccc3OC)c(C)nc21	none
